This is an account of results in PubChem BioAssay (NCI).

This is part of a sample that, as a whole, favours compounds with a hit. Of some 83,000 tested, about 20% had one in any assay.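 For each line, cells grew in 96-well plates with the test compound present at a single concentration for 48 hours.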 Unmarked numbers belong to inactive results. Activity calls are given as the source filed them. How the source made its calls: active means growth percent below 10; inactive means the rest.

The subject of one experiment is NCI-H522 lung. In words: NCI-60 one-dose screen, 48 h (100 = growth as untreated, 0 = no growth, -100 = all killed). The settings on record: 10 µM unless noted.
For the compound `C=C1C(=O)O[C@H]2[C@H]1CC/C(COC(=O)NCc1ccc(Cn3c(=O)sn(CCCC)c3=O)cc1)=C\CC[C@@]1(C)O[C@@H]21`, the growth was -55.8% (active).
On to `O=C(Nc1ncc(Cc2ccccc2)s1)c1cc(-c2ccccc2)nc2ccccc12`, for which the growth was 87.6%.
On to `CC(=O)Oc1ccccc1C(=O)N(Cc1ccc2c(Cl)cc(Cl)c(O)c2n1)c1ccccc1`, for which the growth is 72.2%.
On the same count and under the same terms, with `O=C(Nc1ccccc1)Nc1ccccc1CNc1nc(Nc2ccc(OCCN3CCCC3)cc2)ncc1Cl` the figure was 58.6%; with `C#Cc1ccc(NC(=O)Cc2ccc(/C=C/C(=O)c3nccn3C)cc2)cc1`, 68.1%; with `O=C(O)c1nn(-c2ccc(Cl)cc2)nc1N1CCCC1`, 89.3%.
Still for that read-out and setting: next, `CCc1ccc(Cc2cnc(NC(=O)c3cc(C)oc3C)s2)cc1`: 19.6%; `O=C(NCCN1CCOCC1)c1cncnc1Nc1ccc2c(ccn2Cc2ccccn2)c1`: 83.7%.
On the same count and under the same terms, next, `CC/C(=C(/c1ccc(Cl)cc1)c1ccc(OCCN2CCCCCC2)cc1)c1ccccc1`: 89.6%.
As to `CC(=O)OCC(=O)O[C@@H]1C[C@]2(C(C)C)O[C@@]1(C)[C@@H]1CC[C@@H](C)[C@H]1[C@@H]2OC(=O)/C=C/c1ccccc1`, the growth is 78.1%.
For `COc1ccc(C(=O)/C=C/c2ccc(C)cc2)cc1S(N)(=O)=O`, the growth was 43.1%.
The same measure, in the same setting: with `Cc1ccc(Nc2oc(-c3ccccc3)nc2[P+](c2ccccc2)(c2ccccc2)c2ccccc2)cc1` the figure was -57.4% (active); with `COc1ccc(N/N=C/c2ccc3c(c2)Sc2ccccc2N3C)cc1`, 46.9%; with `COc1ccc(N2C(=O)/C(=C/C(Cl)=C/c3ccc([N+](=O)[O-])cc3)SC2=S)cc1`, -42.5% (active).
As to `COc1ccc(C2=C/C(=C\c3ccccc3O)C(=O)N2Cc2ccccc2)cc1`, the growth was 51.3%.
As for `COC(=O)[C@H]1Cc2c([nH]c3ccccc23)[C@H](c2ccc3c(c2)OCO3)N1`, the growth is 83.2%.
Regarding `O=C(Nc1ncc(Cc2ccccc2)s1)c1ccc2c(c1)OCCO2`, the growth is -3.58% (active).
Still for that read-out and setting: next, `CC(=O)CC(=O)c1ccccc1.[Cu+2]`: 97.5%; `COC1CC(O)C2=C(CC3C(/C(C)=C\CC=C(C)C)CCC3(C)O2)C1=O` (stereo not given): 90.1%; `Nc1c(C(=O)c2ccc(Cl)cc2)sc(Nc2ccccc2)c1-c1nc2ccccc2s1`: 7.38% (active).
As for `C=CC(=O)Nc1ccc2ncnc(Nc3cccc(NS(=O)(=O)CCC)c3Cl)c2c1`, the growth was 17.8%.
Same read-out and setting: with `CCN1C(=O)N(CC)C2C1NC(=S)N2/N=C/C=C/c1ccccc1` (stereo not given) the figure was -2.87% (active).
`Oc1cccc2c1NCCC2`: the growth is -2.3% (active).
Same read-out and setting: next, `CCOC(=O)c1cnc2sc(-c3ccc(OC)cc3)nc2c1Cl`: 97.8%.
As for `Cc1ccc2nc(/C=C/c3ccc(N(C)C)cc3)cc(C)c2c1`, the growth was 25.1%.
As for `C=CCOC(=O)C1=C(C)N(CC)C(=O)N(CC)C1c1c(Cl)n(C)c2ccccc12` (stereo not given), the growth was 84.8%.
With `C=C(C)[C@@H]1CC[C@]2(COC(=O)c3cccnc3)CC[C@]3(C)[C@H](CC[C@@H]4[C@@]5(C)CCCN(C(=O)c6cccnc6)C(C)(C)[C@@H]5CC[C@]43C)[C@@H]12`, the growth was 34.3%.
The same measure, in the same setting: next, `COc1ccc(C2=NN3C(C2)c2cc(Br)ccc2OC3c2ccncc2)cc1` (stereo not given): 60%.
Consider `C=CC(=O)NCc1cccc(Nc2ncc(Br)c(NCCCNC(=O)C3CCC3)n2)c1`, for which the growth is -38.8% (active).
Consider `O=C(O)/C=C/c1cn(-c2ccccc2)nc1-c1ccc(F)cc1`, for which the growth is 98.2%.
Regarding `CCNCCNc1c(C)c(-c2ccc(C(F)(F)F)cc2)c(C#N)c2nc3ccccc3n12`, the growth is 76.8%.
On the same count and under the same terms, with `O=C1CCc2c(sc3[nH]c(=S)n(-c4cc(C(F)(F)F)cc(C(F)(F)F)c4)c(=O)c23)C1` the figure was -46.6% (active); with `COc1cc2cc(Oc3ccc(NC(=O)Nc4ccc(F)c(C(F)(F)F)c4)cc3)c(C)nc2cc1OCCN1CCCCC1`, -66.6% (active); with `Cc1ccc2c(c1)CC(O)CC1C(=O)N(CCO)CC(=O)N21` (stereo not given), 82.5%.
In the case of `CC(C)(C)CC(C)(C)Nc1c(-c2c(O)c3ccccc3oc2=O)nc2sccn12`, the growth was 83%.
As for `O=C1NC(=O)C(=Cc2cc(-c3ccc(Cl)cc3)n(-c3ccccc3)n2)C(=O)N1`, the growth was 103%.
Take `CCOC(=O)c1c2c(n3ccc(NC(=O)CCN4CCCC4)cc13)C(=O)c1ncccc1C2=O`: the growth is -37% (active).
With `COc1ccc(-c2ccc(-c3ccc(C(=N)N)o3)o2)cc1`, the growth was 1.71% (active).
In the case of `CC(C)c1nc(N(C)S(C)(=O)=O)nc(-c2ccc(F)cc2)c1/C=C/C(=O)C[C@@H](O)CC(=O)O`, the growth was 71.4%.
For the compound `CCOc1cc(\C=N/N=C(N)/C(N)=N\N=C/c2ccc(O)c(OCC)c2)ccc1O`, the growth was 105%.

A further experiment has as its system A549/ATCC NSCLC. Described as above. The settings on record: 10 µM unless noted.
As to `C=C1C(=O)O[C@H]2[C@H]1CC/C(COC(=O)NCc1ccc(Cn3c(=O)sn(CCCC)c3=O)cc1)=C\CC[C@@]1(C)O[C@@H]21`, the growth is 93.5%.
On the same count and under the same terms, with `O=C(Nc1ncc(Cc2ccccc2)s1)c1cc(-c2ccccc2)nc2ccccc12` the figure was 98.2%; with `CC(=O)Oc1ccccc1C(=O)N(Cc1ccc2c(Cl)cc(Cl)c(O)c2n1)c1ccccc1`, 29.2%; with `O=C(Nc1ccccc1)Nc1ccccc1CNc1nc(Nc2ccc(OCCN3CCCC3)cc2)ncc1Cl`, 59.4%.
Take `C#Cc1ccc(NC(=O)Cc2ccc(/C=C/C(=O)c3nccn3C)cc2)cc1`: the growth is 74.6%.
As for `O=C(O)c1nn(-c2ccc(Cl)cc2)nc1N1CCCC1`, the growth was 101%.
In the case of `CCc1ccc(Cc2cnc(NC(=O)c3cc(C)oc3C)s2)cc1`, the growth was 34.7%.
Still for that read-out and setting: with `O=C(NCCN1CCOCC1)c1cncnc1Nc1ccc2c(ccn2Cc2ccccn2)c1` the figure was 101%.
Take `CC/C(=C(/c1ccc(Cl)cc1)c1ccc(OCCN2CCCCCC2)cc1)c1ccccc1`: the growth is 59.5%.
With `CC(=O)OCC(=O)O[C@@H]1C[C@]2(C(C)C)O[C@@]1(C)[C@@H]1CC[C@@H](C)[C@H]1[C@@H]2OC(=O)/C=C/c1ccccc1`, the growth was 71.7%.
With `COc1ccc(C(=O)/C=C/c2ccc(C)cc2)cc1S(N)(=O)=O`, the growth was 43.6%.
On to `Cc1ccc(Nc2oc(-c3ccccc3)nc2[P+](c2ccccc2)(c2ccccc2)c2ccccc2)cc1`, for which the growth was -25% (active).
Same read-out and setting: next, `COc1ccc(N/N=C/c2ccc3c(c2)Sc2ccccc2N3C)cc1`: 57.2%; `COc1ccc(N2C(=O)/C(=C/C(Cl)=C/c3ccc([N+](=O)[O-])cc3)SC2=S)cc1`: -0.282% (active).
For the compound `COc1ccc(C2=C/C(=C\c3ccccc3O)C(=O)N2Cc2ccccc2)cc1`, the growth is 74%.
Regarding `COC(=O)[C@H]1Cc2c([nH]c3ccccc23)[C@H](c2ccc3c(c2)OCO3)N1`, the growth is 105%.
As for `O=C(Nc1ncc(Cc2ccccc2)s1)c1ccc2c(c1)OCCO2`, the growth was 16.6%.
The same measure, in the same setting: next, `CC(=O)CC(=O)c1ccccc1.[Cu+2]`: 104%; `COC1CC(O)C2=C(CC3C(/C(C)=C\CC=C(C)C)CCC3(C)O2)C1=O` (stereo not given): 95.2%; `Nc1c(C(=O)c2ccc(Cl)cc2)sc(Nc2ccccc2)c1-c1nc2ccccc2s1`: 17.8%.
On to `C=CC(=O)Nc1ccc2ncnc(Nc3cccc(NS(=O)(=O)CCC)c3Cl)c2c1`, for which the growth is 50.8%.
For the compound `CCN1C(=O)N(CC)C2C1NC(=S)N2/N=C/C=C/c1ccccc1` (stereo not given), the growth was 16.9%.
Regarding `Oc1cccc2c1NCCC2`, the growth is 12.9%.
Take `CCOC(=O)c1cnc2sc(-c3ccc(OC)cc3)nc2c1Cl`: the growth was 106%.
Consider `Cc1ccc2nc(/C=C/c3ccc(N(C)C)cc3)cc(C)c2c1`, for which the growth was 52.3%.
Still for that read-out and setting: with `C=CCOC(=O)C1=C(C)N(CC)C(=O)N(CC)C1c1c(Cl)n(C)c2ccccc12` (stereo not given) the figure was 63.7%; with `C=C(C)[C@@H]1CC[C@]2(COC(=O)c3cccnc3)CC[C@]3(C)[C@H](CC[C@@H]4[C@@]5(C)CCCN(C(=O)c6cccnc6)C(C)(C)[C@@H]5CC[C@]43C)[C@@H]12`, 29.3%; with `COc1ccc(C2=NN3C(C2)c2cc(Br)ccc2OC3c2ccncc2)cc1` (stereo not given), 71.7%.
On to `C=CC(=O)NCc1cccc(Nc2ncc(Br)c(NCCCNC(=O)C3CCC3)n2)c1`, for which the growth was -9.64% (active).
`O=C(O)/C=C/c1cn(-c2ccccc2)nc1-c1ccc(F)cc1`: the growth was 82.2%.
On the same count and under the same terms, with `CCNCCNc1c(C)c(-c2ccc(C(F)(F)F)cc2)c(C#N)c2nc3ccccc3n12` the figure was 88.7%; with `O=C1CCc2c(sc3[nH]c(=S)n(-c4cc(C(F)(F)F)cc(C(F)(F)F)c4)c(=O)c23)C1`, 5.85% (active).
Take `COc1cc2cc(Oc3ccc(NC(=O)Nc4ccc(F)c(C(F)(F)F)c4)cc3)c(C)nc2cc1OCCN1CCCCC1`: the growth is -45.9% (active).
`Cc1ccc2c(c1)CC(O)CC1C(=O)N(CCO)CC(=O)N21` (stereo not given): the growth was 76.6%.
Same read-out and setting: with `CC(C)(C)CC(C)(C)Nc1c(-c2c(O)c3ccccc3oc2=O)nc2sccn12` the figure was 90.8%; with `O=C1NC(=O)C(=Cc2cc(-c3ccc(Cl)cc3)n(-c3ccccc3)n2)C(=O)N1`, 97.4%.
For `CCOC(=O)c1c2c(n3ccc(NC(=O)CCN4CCCC4)cc13)C(=O)c1ncccc1C2=O`, the growth is -66.6% (active).
For `COc1ccc(-c2ccc(-c3ccc(C(=N)N)o3)o2)cc1`, the growth is 1.8% (active).
With `CC(C)c1nc(N(C)S(C)(=O)=O)nc(-c2ccc(F)cc2)c1/C=C/C(=O)C[C@@H](O)CC(=O)O`, the growth was 89.5%.
For the compound `CCOc1cc(\C=N/N=C(N)/C(N)=N\N=C/c2ccc(O)c(OCC)c2)ccc1O`, the growth was 107%.
